Screens as filed in PubChem.
HEK293 tox: HEK 293 cell cytotoxicity; HEK 293 viability, ATP luminescence (CellTiter-Glo), 48-72 h; Potency, µM (doses to about 115 µM), hits mostly inhibitors; 94,000 tested, 6.6% active; AID 1345083; note: nearly all actives have a fitted effect of over 60% in size
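HEK 293 cells at 250 cells/well were exposed to compounds by pintool transfer for 48 or 72 hr at 37 degree Celsius, 5% CO2. Viability was read as ATP-coupled luminescence with CellTiter-Glo after 10 min at room temperature.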
NPR1 antag: blocks ANP-stimulated signaling of human Npr1 receptor; 76,000 tested, 1.6% active; HEK293 hNpr1 GloSensor cGMP, ANP-stimulated luminescence; P16066; Potency, µM (series often up to 46.3 µM), hits mostly inhibitors; AID 1347048; calls by dose curve; note: nearly all actives have a fitted effect of over 60% in size
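HEK293 cells stably expressing human Npr1 and cGMP GloSensor pGS-40F, loaded 2 h with 2% GloSensor reagent, given compound 30 min at room temperature. Luminescence read before and 20 min after 0.1 nM hNppA.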
3T3 cytotox: NIH 3T3 cell cytotoxicity. Potency, µM (series often up to 96.7 µM), actives largely listed as inhibitors. NIH 3T3 viability, CellTiter-Glo ATP luminescence, 48-72 h. 94,000 tested, 4.3% active; note: nearly all actives have a fitted effect of over 55% in size
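Cytotoxicity is measured as loss of cellular ATP: NIH 3T3 cells (400/well) are exposed to compound for 48 or 72 hr at 37 °C, then CellTiter-Glo luminescence is imaged after 10 min at room temperature.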
GPT2 inhibitor: GPT2 alanine aminotransferase inhibition | Q8TD30 | 100,000 tested, 0.25% active | Recombinant GPT2, coupled pyruvate oxidase/HRP Amplex Red fluorescence | Potency, µM (highest dose often 57.7 µM), usual class: inhibitors; note: nearly all actives have a fitted effect of over 60% in size
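Recombinant GPT2 (10ng/uL) with 250uM a-KG and 2mM L-alanine, 30 min at room temperature, in HEPES pH 7.5 buffer. Pyruvate detected by pyruvate oxidase/HRP/Amplex Red fluorescence after 30 min in the dark; AOA (50uM) as positive control.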
FLuc inh: blocks purified firefly luciferase enzyme activity; P08659; purified P. pyralis luciferase, luminescence, biochemical; Potency, µM (doses to about 115 µM), usual class: inhibitors; 76,000 tested, 2.5% active; note: nearly all actives have a fitted effect of over 65% in size
Target sequence (P08659 whole entry, looked up): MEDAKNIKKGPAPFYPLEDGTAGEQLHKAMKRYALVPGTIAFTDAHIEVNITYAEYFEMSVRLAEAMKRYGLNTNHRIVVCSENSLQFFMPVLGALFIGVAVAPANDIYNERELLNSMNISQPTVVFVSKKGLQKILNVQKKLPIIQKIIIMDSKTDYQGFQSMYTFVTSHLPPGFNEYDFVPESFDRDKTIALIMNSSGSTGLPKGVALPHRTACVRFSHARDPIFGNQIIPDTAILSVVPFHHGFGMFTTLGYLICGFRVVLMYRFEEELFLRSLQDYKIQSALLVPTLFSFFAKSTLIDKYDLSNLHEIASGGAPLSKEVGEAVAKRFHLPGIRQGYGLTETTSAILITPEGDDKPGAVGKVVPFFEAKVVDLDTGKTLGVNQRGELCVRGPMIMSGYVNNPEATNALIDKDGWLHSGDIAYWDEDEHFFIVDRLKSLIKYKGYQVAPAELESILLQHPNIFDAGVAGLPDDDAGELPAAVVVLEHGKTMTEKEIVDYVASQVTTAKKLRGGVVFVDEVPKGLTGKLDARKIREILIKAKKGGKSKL
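Luminescence read by CCD imaging after purified firefly luciferase (10nM final) was added to substrate buffer holding 10uM D-luciferin and 10uM ATP, pH 7.5, pre-dosed with compound.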
NPR1 antag cnf: confirmation of human Npr1 natriuretic peptide receptor antagonists; shares compounds with NPR1 antag; Potency, µM (top dose mostly 57.6 µM), usual class: inhibitors; HEK293 hNpr1 cGMP GloSensor luminescence, ANP-stimulated; AID 1347044; 1,400 tested, 76% active; calls by dose curve; note: nearly all actives have a fitted effect of over 70% in size
Npr2 selectivity: hNpr2 antagonism, selectivity versus Npr1; shares compounds with NPR1 antag; HEK293 hNpr2 GloSensor cGMP luminescence, CNP-stimulated; Potency, µM (highest dose often 57.6 µM), most hits filed as inhibitors; 1,400 tested, 67% active; AID 1347046; calls by dose curve; note: nearly all actives have a fitted effect of over 70% in size
FLuc inh counter: counter-screen for Npr1 antagonists: firefly luciferase inhibitors; AID 1347047; Potency, µM (titrated, usually from 57.6 µM), hits mostly inhibitors; purified FLuc enzyme, luminescence, Km substrate; shares compounds with NPR1 antag; 1,400 tested, 0.7% active; note: series mostly up to about 58 µM
GloSensor cGMP: counter-screen for Npr1 antagonists: GloSensor control cell line; AID 1347051; Potency, µM (highest dose often 57.6 µM), hits mostly inhibitors; 1,400 tested, 69% active; HEK293 GloSensor cGMP, SNP-stimulated, luminescence; shares compounds with NPR1 antag; calls by dose curve; note: nearly all actives have a fitted effect of over 70% in size
A number is an active result; i = inactive; ? = inconclusive; nt = not tested or not shown. Shown are actives, neighbours in structure and some others; about 10% of the full set was active somewhere. Unless noted, calls come from the whole dose curve; as a rule, active = well fitted curve in the direction sought with a large enough effect; inconclusive = small, poorly fitted or top-dose-only effect, or another doubt; inactive = no such curve, though single readings can be large; an effect the other way counts as inactive or inconclusive.

SMILES	HEK293 tox	NPR1 antag	3T3 cytotox	GPT2 inhibitor	FLuc inh	NPR1 antag cnf	Npr2 selectivity	FLuc inh counter	GloSensor cGMP
O=C(c1cccc(Cl)c1)N1CCC(c2nn(-c3ccccn3)c(=O)[nH]2)CC1	i	nt	?	i	nt	nt	nt	nt	nt
CN(CC(=O)N1CCN(c2ccccc2C#N)C(=O)C1)Cc1ccccc1F	i	i	i	i	i	nt	nt	nt	nt
O=C1CCN(C(=O)C2CCN(C(=O)C3CCOCC3)CC2)CCCCCCN1	i	i	i	i	i	nt	nt	nt	nt
O=C(c1ccccc1)N1CCC2(CC1)N=C(c1ccc(Br)cc1)NO2	?	16µM	?	i	i	27µM	?	i	?
COc1cccc(CNC(=O)C2CCN(c3cc(C(F)(F)F)ncn3)CC2)c1	i	?	i	i	i	?	?	i	?
O=c1n(-c2ccc(C(F)(F)F)cc2)nc2n1CCN(Cc1ccccn1)C2	?	i	?	i	?	nt	nt	nt	nt
COCc1nc(C2CC(NC(=O)CN3C(=O)NC(=O)C3(C)C)C2)cc(=O)[nH]1 (centres undefined)	i	i	i	?	i	nt	nt	nt	nt
O=C(c1ccccc1Br)N1CCN(c2cc(-c3ccc(Cl)cc3)[nH]n2)CC1	?	2.51µM	25.1µM	i	i	19.3µM	19.3µM	i	12.2µM
COc1cccc(NC(=O)Cc2c[nH]c3ncc(-c4cccnc4OC)cc23)c1	50.1µM	?	28.2µM	?	i	39.6µM	?	i	?
O=C(Oc1ccccc1)N1CCC(Oc2cnc3c(ccn3-c3cncnc3)c2)CC1	56µM	35µM	?	i	i	40µM	40µM	i	40µM
Cc1n[nH]c(C)c1Cc1ccc(C(=O)N2CCC(CCOc3ccc(F)cc3)C2)o1 (centres undefined)	22.4µM	15.8µM	35.5µM	i	i	24.3µM	24.3µM	i	21.7µM
COc1cccc(CCC(=O)N2CCC(n3cc(-c4nc(-c5ccccc5)no4)nn3)C2)c1 (centres undefined)	?	14µM	?	i	?	22µM	24µM	i	22µM
COc1cccc(OCc2cc(C(=O)N(C)CC(O)CO)n[nH]2)c1 (centres undefined)	i	i	i	i	i	nt	nt	nt	nt
COC(=O)C1=C(C)N=C2SC=C(CC(=O)NCC3CC3)N2C1c1ccccc1OC (centres undefined)	?	i	i	i	i	nt	nt	nt	nt
Cn1nccc1C(=O)N1CCCN(CCc2ccccc2)c2ccccc21	?	?	?	i	i	19.3µM	13.7µM	i	i
O=C(NCc1ccc(F)cc1F)c1noc(-c2ccc(F)cc2)n1	i	i	i	i	i	nt	nt	nt	nt
COCC1CN(C2CCC2)CC12CCN(C(=O)NCCc1ccccc1)CC2 (centres undefined)	?	i	?	i	i	i	i	i	i
COc1ccc(CNC[C@H]2Cn3c(-c4ccc(Cl)cc4)cnc3CO2)cc1	56.2µM	25.1µM	31.6µM	i	i	31.4µM	35.3µM	i	?
CN(C)c1cccc(Oc2nnnn2[C@H]2CO[C@H]3[C@@H]2OC[C@@H]3NC(=O)c2ccccc2)c1	?	13µM	i	i	i	?	?	i	?
COCCNC(=O)c1coc(COc2ccc3c(c2)C(c2cccc(F)c2)N(C(=O)C2CC2)CC3)n1 (centres undefined)	?	i	?	i	i	nt	nt	nt	nt
CN(C)c1ccc(C(=O)N2CCC(n3cc(-c4nc(C5CC5)no4)nn3)C2)cc1 (centres undefined)	?	i	i	i	i	nt	nt	nt	nt
CC(C)CCN1CCCC2(C1)C(=NC1CCCCC1)NC(=O)N2c1cccnc1 (centres undefined)	?	nt	?	i	nt	nt	nt	nt	nt
COc1cccc(CN2CCC[C@H]2C(=O)N2CCCCCCNC(=O)CC2)c1OC	?	i	i	i	i	nt	nt	nt	nt
O=C(NCc1ccccc1)c1csc(N2CCN(c3ccc(Cl)cc3)CC2)n1	?	11µM	i	i	i	22µM	22µM	i	22µM
C=CCNC(=O)c1coc(COc2ccc3ccc(OC)cc3c2)n1	45µM	10µM	?	i	i	24µM	22µM	i	22µM
SMILES	HEK293 tox	NPR1 antag	3T3 cytotox	GPT2 inhibitor	FLuc inh	NPR1 antag cnf	Npr2 selectivity	FLuc inh counter	GloSensor cGMP
COCCC(=O)N1CCC(Oc2ccccc2-c2nc(C3CC3)no2)C1 (centres undefined)	i	i	i	i	i	nt	nt	nt	nt
CNC(=O)c1cc(C2CC2)nc2onc(C3CCCN(C(=O)c4ccc(Cl)nc4)C3)c12 (centres undefined)	i	nt	?	nt	nt	nt	nt	nt	nt
COc1ccc(-c2cc(-c3cnn(C)c3)cn3cncc23)cn1	?	i	?	i	i	nt	nt	nt	nt
O=C(Cc1cccc(F)c1)N1CCC2(CC1)N=C(c1ccc(Cl)cc1)NO2	?	?	?	i	i	24.3µM	?	i	24.3µM
O=C(c1ccccc1F)N1CCC(n2c(=O)[nH]c3ccccc32)CC1	?	nt	i	i	nt	nt	nt	nt	nt
CCc1ccc(C(=O)N2CCC(Cc3nc(C(C)C)no3)CC2)cc1	?	16µM	?	i	i	27µM	?	i	24µM
O=C1NC(=NC2CCCCC2)C2(CCN(CC3CC3)CC2)N1c1cc(F)cc(F)c1	i	nt	?	i	nt	nt	nt	nt	nt
CCc1noc(-c2cccn3c(CNC(=O)CCc4ccccc4)nnc23)n1	i	i	i	i	i	nt	nt	nt	nt
N#Cc1ccc(CN2CCc3nc(C(=O)Nc4cccc(C(F)(F)F)c4)oc3CC2)cc1	?	14µM	?	i	i	17µM	19µM	i	11µM
COc1cccc(C(=O)N2CCN(c3cc(-c4ccc(Cl)cc4)[nH]n3)CC2)c1OC	?	11.2µM	?	i	i	21.7µM	21.7µM	i	17.2µM
COc1cccc(C(=O)N2CCCN(c3cc(-c4ccc(C)c(C)c4)[nH]n3)CC2)c1OC	40µM	10µM	?	i	i	24µM	22µM	i	24µM
CCOc1ccc(C(=O)N2CCCN(c3cc(-c4ccc(Cl)cc4)[nH]n3)CC2)cc1OCC	?	11.2µM	?	i	i	15.3µM	17.2µM	i	15.3µM
